Inconclusive results are not listed. Active and inactive are the calls of the source. The call rests on the fitted dose curve; in most records, active means well fitted inhibition curve with a large enough effect; inconclusive means small, poorly fitted or top-dose-only effect; inactive means no such curve, though single readings can be large or run the other way.
Target: Aldehyde dehydrogenase 1A1 (Homo sapiens) (UniProt P00352)
Assay: qHTS for Inhibitors of the Aldehyde Dehydrogenase Family (ALDH1A1) Confirmatory screens (AID 2061316); further: nearly all actives have a fitted effect of over 65% in size
Settings: ALDH inhibition qHTS; series mostly up to 47.3 µM
Potency means the concentration at half of the fitted maximal effect.

SMILES | Potency
CC(=O)c1c(O)cc(O[C@@H]2O[C@H](CO)[C@@H](O)[C@H](O)[C@H]2O)cc1O | inactive
C[C@H](O)[C@H](O)[C@H]1CNc2nc(N)[nH]c(=O)c2N1 | 12.7 µM (active)
CCC(O)C(C)C1CCC(C(C)C(=O)O)O1 (stereo not given) | inactive

Tested on: not listed separately
Assay: BET inhibitor-based combinations targeting novel dependencies in MECOM-rearranged (r) AML: SET-2 cell line (AID 2202231); further: nearly all actives have a fitted effect of over 35% in size;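 on viability: plate controls were DMSO treated cells for no effect and wells without cells for full effect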
Settings: SET-2 AML cells viability, CellTiter-Glo luminescence, 48 h; viability: hits give low values, concentration not given here
How it was run: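 Each compound was tested at eleven concentrations on cells seeded at 500/well. After two days' incubation, ATP-based luminescence reported viability; responses relative to DMSO and blank wells yielded AUC and cell-line-centred Z-AUC.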

SMILES | Potency | viability
CN(C)C/C=C/C(=O)Nc1ccc(C(=O)Nc2cccc(Nc3ncc(Cl)c(-c4c[nH]c5ccccc45)n3)c2)cc1 | 0.662 µM (active) | –
Nc1ccn(C2CO[C@H](CO)O2)c(=O)n1 (stereo not given in full) | – | 113% (inactive)
CC(=O)Nc1cccc(-n2c(=O)n(C3CC3)c(=O)c3c(Nc4ccc(I)cc4F)n(C)c(=O)c(C)c32)c1 | – | 89.5% (inactive)
COc1c(OCCCN2CCOCC2)ccc2c3n(c(=NC(=O)c4cnc(N)nc4)nc12)CCN3 | 1.08 µM (active) | –
CC(C)n1nc(-c2ccc3oc(N)nc3c2)c2c(N)ncnc21 | 0.148 µM (active) | –
CO[C@@H](C)Cn1c(=O)n(C)c2cnc3ccc(-c4cncc(C(C)(C)O)c4)cc3c21 | 0.934 µM (active) | –
Cc1nc(NC(=O)N2CCC[C@H]2C(N)=O)sc1-c1ccnc(C(C)(C)C(F)(F)F)c1 | – | 89% (inactive)
C[C@@H](Oc1cc(-c2cnn(C3CCNCC3)c2)cnc1N)c1c(Cl)ccc(F)c1Cl | 10.5 µM (active) | –
COCCCc1sc(-c2ccccc2)nc1C(=O)Nc1ccccc1-c1nc2cc(CN3CCCC3)cnc2s1 | – | 121% (inactive)
O=C(NOCC1CC1)c1ccc(F)c(F)c1Nc1ccc(I)cc1Cl | 23.5 µM (active) | –
Cc1nc(NC(=O)N2CCCC2C(N)=O)sc1-c1ccnc(C(C)(C)C(F)(F)F)c1 (stereo not given) | 20.9 µM (active) | –
CC(C)(C)c1nc(-c2cccc(NS(=O)(=O)c3c(F)cccc3F)c2F)c(-c2ccnc(N)n2)s1 | – | 98% (inactive)
Cc1ncc(NC(=O)c2ccc(CN3CCN(C)CC3)c(C(F)(F)F)c2)cc1Nc1nccc(-c2cccnc2)n1 | 23.5 µM (active) | –
COC(=O)Nc1ccc(-c2nc(N3CCOCC3)c3cnn(C4CCN(Cc5cccnc5)CC4)c3n2)cc1 | 2.63 µM (active) | –
NC1(Cc2ccc(Cl)cc2)CCN(c2ncnc3[nH]ccc23)CC1 | 14.8 µM (active) | –
Cn1cnc2c(F)c(Nc3ccc(Br)cc3Cl)c(C(=O)NOCCO)cc21 | – | 95.4% (inactive)
CCCOc1ccc(CCc2nc3cc(-c4c(C)noc4C)ccc3n2CCN2CCOCC2)cc1 | 20.9 µM (active) | –
c1cncc(CN2CCC(n3ncc4c(N5CCOCC5)nc(-c5ccc6[nH]ccc6c5)nc43)CC2)c1 | 3.72 µM (active) | –
Cn1cc(-c2[nH]c3cc(NC(=O)[C@H](N)C4CCCCC4)cc4c3c2C=NNC4=O)cn1 | 16.6 µM (active) | –
COc1ccc(F)c(F)c1C(=O)c1cnc(NC2CCN(S(C)(=O)=O)CC2)nc1N | 2.09 µM (active) | –
CCn1nnc2c(N3CCOCC3)nc(-c3ccc(NC(=O)Nc4ccc(C(=O)N5CCN(C)CC5)cc4)cc3)nc21 | 1.86 µM (active) | –
CC(=O)NC(C)c1ccc(Oc2ccc(OC(C)C)cc2)cc1 (stereo not given) | – | 87.6% (inactive)
